Laboratory results reported in PubChem BioAssay AID1626 (SRMLSC, 2009).
Hit rate of the full screen: of about 220,000 compounds, about 2,000 (0.91%) were called active. Not shown: some 2% with an inconclusive outcome. No stated cut-off is given here; in the data, inconclusive means inhibition above about 80% without an active follow-up result; inactive means below that; test concentration not stated here. These entries were drawn from the full list. Measured potencies and affinities stand elsewhere.

Test: M. tuberculosis H37Rv growth inhibitors, H37Rv strain (AID 1626);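 further: bacteria incubated seven days before Alamar blue readout; 0% = bacteria only wells and 100% = bacteria with antibiotic wells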
Details: stronger effect = higher value, concentration not given here

Compound	inhibition
Cc1[nH]c2ccccc2c1/C=N/NC(=O)CNC(=O)COc1ccccc1	10% (inactive)
COc1ccc(OC)c(-c2nc(CN3CCCCC3c3cccnc3)c(C)o2)c1 (stereo not given)	-0.43% (inactive)
COc1ccc(-c2noc(CN3CCCCC3c3nccn3C)n2)cc1 (stereo not given)	6.82% (inactive)
CC(C)N(Cc1nccn1C)C(=O)CCc1nnc(CCCc2ccccc2)o1	-2.35% (inactive)
Nc1nc(N2CCCCC2)nc(N(c2ccccc2)c2ccccc2)n1	1.26% (inactive)
COc1nc(N(c2ccccc2)c2ccccc2)nc(-n2ccnc2)n1	25.8% (inactive)
c1ccc(-c2ccc(CN3CCN(c4ncccn4)CC3)cc2)cc1	-1.29% (inactive)
C=CCNc1nc(-c2ccccc2)nc(-n2ccnc2)n1	16.6% (inactive)
c1ccc(-c2nc(NC3CC3)nc(-n3ccnc3)n2)cc1	-0.68% (inactive)
c1ccc(N(c2ccccc2)c2nc(-n3ccnc3)nc(-n3ccnc3)n2)cc1	-4.28% (inactive)
c1ccc(-c2nc(-n3ccnc3)nc(-n3ccnc3)n2)cc1	3.02% (inactive)
CCCCNc1nc(N(C)c2ccccc2)nc(-n2ccnc2)n1	51.3% (inactive)
Cc1nccc(-c2sc(-c3cccs3)nc2C)n1	2.12% (inactive)
COc1ccc(N2C(=O)N(Cc3ccccc3F)c3ccccc3S2(=O)=O)cc1	6.95% (inactive)
CCCCNC(=O)c1ccc(SCC(=O)N(CC)CC)c([N+](=O)[O-])c1	0.05% (inactive)
Brc1ccc(Oc2ncc(CN3CCN(c4ccccc4)CC3)s2)cc1	2.17% (inactive)
Cc1ccc(-c2cn(-c3ccc(OC(F)F)cc3)c3[n+]2CCCCC3)cc1	-4.29% (inactive)
O=C(Cn1nc(-c2nn(CC(=O)c3ccccc3)c3[n+]2CCCCC3)[n+]2c1CCCCC2)c1ccccc1	6.97% (inactive)
O=C(O)CCCC(=O)NNC(=O)c1cccc(Br)c1	0.6% (inactive)
CCOc1cc(CNCCc2ccc(S(N)(=O)=O)cc2)cc(Cl)c1OCc1ccccc1	58.8% (inactive)
COc1cc(CNCc2ccccc2)cc(Cl)c1OC	4.65% (inactive)
O=C(O)c1ccc(COc2ccccc2/C=C2\NC(=O)N(Cc3ccccc3F)C2=O)cc1	-2.79% (inactive)
CN=C(Nc1ccccc1OC)SC1CC(=O)N(c2ccc(C(=O)OC)cc2)C1=O (stereo not given)	7.4% (inactive)
CN=C(Nc1ccccc1)SC1CC(=O)N(c2ccc(C(=O)OC)cc2)C1=O (stereo not given)	-2.27% (inactive)

Compound	inhibition
COc1ccc(N=Cc2c(O)n(Cc3ccccc3)c(=S)[nH]c2=O)c(OC)c1	6.73% (inactive)
O=C(CSc1nnc(-c2cccnc2)n1-c1ccccc1)NCc1ccc2c(c1)OCO2	6.03% (inactive)
CC(Oc1ccc(Cl)cc1Cl)c1ccn[nH]1 (stereo not given)	2.27% (inactive)
O=C(O)CCC(=O)NN1C(=O)c2ccccc2NC1c1ccco1 (stereo not given)	-6.39% (inactive)
COc1ccc(NC(=O)c2cc3ccc4c5ccccc5[nH]c4c3cc2O)cc1	2.53% (inactive)
CC(=O)Nc1ccc2[nH]c3ccccc3c2c1	10.6% (inactive)
CC(OC(=O)c1ccccc1O)C(=O)Nc1cccc(Cl)c1 (stereo not given)	3.01% (inactive)
CCOc1ccc2nc(NC(=O)C3=NNC(=O)CC3)sc2c1	46.3% (inactive)
CCOC(=O)Cc1nnc(NC(=O)C(CC)Sc2nc(C)cc(=O)[nH]2)s1 (stereo not given)	-0.83% (inactive)
CCOc1ccc2nc(NC(=O)Nc3ccccc3)sc2c1	1.1% (inactive)
CCOc1ccc2nc(NC(=O)c3cccnc3)sc2c1	3.09% (inactive)
CCC(Sc1nc(C)cc(=O)[nH]1)C(=O)Nc1nnc(C)s1 (stereo not given)	-7.53% (inactive)
CCOc1ccc2nc(NC(=O)c3ccoc3C)sc2c1	8.64% (inactive)
c1ccc(CNC2=NCCCCC2)cc1	-3.52% (inactive)
COCCN(CC(=O)NC1CCCCC1)C(=O)CSc1nc2ccccc2o1	-4.79% (inactive)
CC(C)N1C(=O)c2ccc(C(=O)O)cc2C1=O	2.62% (inactive)
CCOC(=O)C1=C(C)NC(=S)N(C=O)C1c1ccccc1 (stereo not given)	6.03% (inactive)
Cc1ccc(SCC(=O)NCc2cccnc2)cc1	-4.12% (inactive)
O=c1[nH]c2ccccc2c(O)c1O	-3.51% (inactive)
O=c1[nH]c2ccccc2c2nc3ccccn3c12	-1.5% (inactive)
Cc1ccc(-c2nc(CS(=O)CC(=O)NCc3ccccc3)c(C)o2)cc1 (stereo not given)	3.18% (inactive)
O=C(Nc1ccc(N2CCOCC2)cc1)C1CC1	-4.12% (inactive)
O=C(Nc1ccc(Oc2ccc(NC(=O)C3CCCO3)cc2)cc1)C1CCCO1 (stereo not given)	-8.27% (inactive)
CS(=O)(=O)N1CCC(C(=O)Nc2ccc(Oc3ccccc3)cc2)CC1	2.66% (inactive)

Compound	inhibition
COc1ccc(NC(=O)C2CCCO2)cc1 (stereo not given)	-10% (inactive)
O=C(Nc1ccc(Nc2ccccc2)cc1)C1CC1	-4.99% (inactive)
O=C(Nc1ccc(Cc2ccc(NC(=O)C3CC3)cc2)cc1)C1CC1	7.74% (inactive)
O=C(CCc1n[nH]c(=O)[nH]c1=O)N1CCCCC1	-1.04% (inactive)
COc1cc(C(O)P(=O)(OCC(C)C)c2ccc(N(C)C)cc2)cc(OC)c1OC (stereo not given)	-2.15% (inactive)
CCCc1[nH]nc2c1C(c1ccc(OCCN3CCOCC3)c(OC)c1)C(C#N)=C(N)O2 (stereo not given)	-0.42% (inactive)
CCC(CO)Nc1nc(CN2CCCCC2)nc2scc(-c3ccccc3)c12 (stereo not given)	7.81% (inactive)
CC1CCCN(c2nc(-c3cccnc3)nc3scc(-c4ccccc4)c23)C1 (stereo not given)	10.2% (inactive)
CN1CCN(c2nc(-c3cccnc3)nc3scc(-c4ccccc4)c23)CC1	-0.01% (inactive)
OCC1CCCN(c2nc(CN3CCCCC3)nc3scc(-c4ccccc4)c23)C1 (stereo not given)	1.65% (inactive)
CCCn1nc(C(=O)Nc2nnc(CC)s2)c2ccccc2c1=O	-9.02% (inactive)
CC1CN(C(=O)N(C)C)CCN1C(=O)N(C)C (stereo not given)	-15.9% (inactive)
CC(=O)c1c(-c2ccc(Cl)cc2Cl)noc1C	2.75% (inactive)
COc1cc(NC(=O)c2ccc(OC)c([N+](=O)[O-])c2)ccc1NC(=O)c1ccco1	-4.07% (inactive)
COc1ccccc1NC(=S)N(Cc1ccco1)Cc1cc2cc(C)c(C)cc2[nH]c1=O	6.98% (inactive)
Cc1ccc(S(=O)(=O)Nc2nc3cc(C)c(C)cc3[nH]2)cc1	8.1% (inactive)
Cn1c(SCC(=O)N2CCCC2)nc2ccccc21	3.37% (inactive)
O=C(NCc1ccco1)c1cc2n(n1)C(C(F)(F)F)CC(c1ccc(F)cc1)N2 (stereo not given)	42% (inactive)
O=C(NCc1ccco1)c1cc2n(n1)C(C(F)(F)F)CC(c1ccc(Br)cc1)N2 (stereo not given)	74.2% (inactive)
Cc1nn(C)cc1CNC(=O)c1cnn2c1NC(c1ccc(Br)cc1)CC2C(F)(F)F (stereo not given)	3.8% (inactive)
O=C(NCc1ccco1)c1cnn2c1NC(c1ccccc1)CC2C(F)(F)F (stereo not given)	2.86% (inactive)
CCCn1cc(NC(=O)c2cc3n(n2)C(C(F)(F)F)CC(c2ccccc2)N3)cn1 (stereo not given)	0.85% (inactive)
Cc1c(CNC(=O)c2cnn3c2NC(c2ccccc2)CC3C(F)(F)F)cnn1C (stereo not given)	-9.25% (inactive)
O=C(NCc1cccc(Cl)c1)c1cnn2c1NC(c1ccco1)CC2C(F)(F)F (stereo not given)	6.69% (inactive)

Compound	inhibition
O=C(O)c1cc2n(n1)C(C(F)(F)F)CC(c1ccccc1)N2 (stereo not given)	-8.1% (inactive)
Nc1nnc(CCCCCCCCCCc2nnc(N)s2)s1	-1.56% (inactive)
CC(C)(C)n1nc2c(c1NC(=O)COc1ccc(Cl)cc1)CS(=O)(=O)C2	1.01% (inactive)
CCN(C(=O)COC(=O)/C=C/c1ccc(S(=O)(=O)N2CCc3ccccc32)cc1)C1CCS(=O)(=O)C1 (stereo not given)	-3.11% (inactive)
Cc1c(Cl)cccc1S(=O)(=O)N1CCC(C(=O)NNC(=O)C2CC2)CC1	0.53% (inactive)
CCOC(=O)c1c(C)[nH]c(C(C)=O)c1C	-0.35% (inactive)
COC(=O)c1ccc(C2C(C(C)=O)=C(O)C(=O)N2CCO)cc1 (stereo not given)	-1.96% (inactive)
COc1cccc(NC(=O)N[C@@H](Cc2ccccc2)C(=O)O)c1	1.84% (inactive)
CN(C)c1ccnc(SCc2ccccc2Cl)c1C#N	11.8% (inactive)
COc1cccc(C2CC(C(F)(F)F)n3ncc(C(=O)NCc4ccco4)c3N2)c1 (stereo not given)	3.27% (inactive)
Cc1ccc(C2CC(C(F)(F)F)n3ncc(C(N)=O)c3N2)cc1 (stereo not given)	-4.41% (inactive)
Nc1nc(Cn2nnc(-c3ccccc3Cl)n2)nc(N2CCOCC2)n1	-0.22% (inactive)
COc1ccc(Cl)cc1C(=O)NNC(=O)CCNC(C)=O	-6.02% (inactive)
O=C1CS/C(=C/C(=O)c2ccccc2)N1	-2.65% (inactive)
Cc1ccc(C(=O)/C=C2/NC(=O)CS2)cc1	-4.36% (inactive)
COC(=O)CN1C(=S)N(c2ccc(OC)cc2)C(=O)/C1=C/c1cccs1	4.42% (inactive)
c1ccc(Cc2nnc(N3CCOCC3)c3ccccc23)cc1	-4.25% (inactive)
CN(C)S(=O)(=O)c1cc(C(=O)NCc2ccccc2)c(Cl)cc1Cl	-5.51% (inactive)
COc1ccc(CCN(C)C(=O)c2ccc(S(=O)(=O)NCc3ccco3)cc2)cc1OC	2.54% (inactive)
CC1=C2C3OC(=O)C(C)[C@@H]3CC[C@](C)(O)C2C2C3C4C5(C12)[C@H]1OC(=O)[C@@H](C)C1CC[C@]4(C)O[C@]5(C)[C@@H]3O (stereo not given in full)	17.2% (inactive)
Nc1ccc(-c2nc3ccc(N)cc3s2)cc1	-3.52% (inactive)
Cc1nc2cc3sc(C)nc3cc2s1	-1.33% (inactive)
CCc1ccccc1NC(=O)CSC1=C(C#N)C(c2ccc3c(c2)OCO3)C2=C(CCCC2=O)N1 (stereo not given)	4.73% (inactive)
